Experimental data as given in the supplement of paper PMC13380429.

Tested on: Vero E6 infected with SARS-CoV-2
Test: inhibition of SARS-CoV-2 cytopathic effect; higher = more antiviral protection, active = above 15
Details: 48 h

Measured: inhibition of SARS-CoV-2 cytopathic effect

O=c1[nH]c(=O)n([C@H]2C[C@H](O)[C@@H](CO)O2)cc1C(F)(F)F [trifluridine]
inactive: 1 nM -2.13% | 8.33 nM 0.14% | 100 nM 0.73% | 833.33 nM 1.01% | 10000 nM -1.77%

Clc1cccc(N2CCNCC2)c1
inactive: 1 nM -1.68% | 8.33 nM -2.45% | 100 nM -0.72% | 833.33 nM -3.2% | 10000 nM -2.99%

COCCOC(=O)C1=C(C)NC(C)=C(C(=O)OC(C)C)C1c1cccc([N+](=O)[O-])c1 (stereo not given) [nimodipine]
inactive: 1 nM -2.49% | 8.33 nM -0.07% | 100 nM -1% | 833.33 nM 1.52% | 10000 nM 1.16%

N=C(N)c1ccc(OCCCCCOc2ccc(C(=N)N)cc2)cc1 [pentamidine]
inactive: 1 nM -3.18% | 8.33 nM -3.29% | 100 nM -4.34% | 833.33 nM -11.7% | 10000 nM 1.08%

Cc1c(Cl)cccc1Nc1ccccc1C(=O)O [tolfenamic-acid]
inactive: 1 nM -1.57% | 8.33 nM -0.57% | 100 nM 1.25% | 833.33 nM 0.34% | 10000 nM -0.7%

COc1ccc(S(=O)(=O)Nc2cc(Cl)cc(Cl)c2OC)cc1N1CCNCC1
inactive: 1 nM -1.83% | 8.33 nM 1.03% | 100 nM 1.96% | 833.33 nM 5.17% | 10000 nM -2.32%

NC(N)=O [urea]
inactive: 1 nM -3.97% | 8.33 nM -3.63% | 100 nM -2.79% | 833.33 nM -2.47% | 10000 nM -3.31%
